# Measurements published in the supplement of paper PMC11417369.
# ± gives the standard deviation of the averaged measurements. In all, about 25,000 sequences were measured (“ln(normalized median fluorescence intensity)”: median about 10, highest 2% from about 12 on). For the sample, the highest values were picked, then their nearest neighbours and some sequences at random.
# System: PfAP2-G AP2 domain (GST-tagged)
# Assay: gcPBM binding intensity (ln(normalized median fluorescence intensity)); higher = stronger DNA binding
# Summary of the method: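 The binding buffer was 1× PBS containing 1% milk, 0.2 mg/ml BSA, 0.5% salmon testes DNA and 0.03% Triton X-100. In it, GST-tagged P. falciparum DNA-binding domains expressed in E. coli were applied for 1 h to an Agilent 4 × 180k array of primer-extended double-stranded 36-bp intergenic genomic probes plus negative controls. Binding intensity, read with Alexa488 anti-GST antibody and a 488 nm scan, is the highest Masliner-normalised natural-log median intensity across replicate spots of either probe orientation.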
row,Sequence,gcPBM binding intensity (ln)
1,AATATGACGTAGTGGTGTACACACATGGTACCTTTA [XGTACX_site3147],11.7 ± 0.83
2,ATATATATATACATACGTACACACAAATATTAAAAT [XGTACX_site4007],11.6 ± 1.2
3,ATTTATTTTCTGTGTACACATATGTTGGGTATTTTA [CACACA_site5902],11.7 ± 0.96
4,ATTTATATATATTTATGTACGTATTAATTTTTTTTT [XGTACX_site3877],11.5 ± 0.88
5,AATTTTCATTTTAGAAGTACACACAAAAAATAAAAT [XGTACX_site4426],11.7 ± 1.1
6,ATAAACAGATAAAAGGGTACACACATATATACATGT [XGTACX_site452],11.4 ± 0.84
7,CACAAACACCCAAACACACACACACCGACATACATA [CACACA_site4410],10.2 ± 0.27
8,GTATTATAAAAAGGAAGTACATATATACATATTATA [XGTACX_site1271],11.3 ± 0.75
9,TTTCCTTATTAAAACACACAAATACATTATTTAATC [CACACA_site7080],9.875 ± 0.035
10,GTATATATATATAAAAGTACATGTTATGAAAAAAAA [XGTACX_site5410],11.3 ± 0.81
11,ATGTTTTATAAAAGGCGTACACATATGCTTAAGTAA [XGTACX_site6232],11.8 ± 0.94
12,AAAGATATTTTTATCTCACACATATAATATATATAT [CACACA_site5478],9.84 ± 0.16
13,TATATATATATATATACACACATTTTTAATGATAAA [CACACA_site2695],10.1 ± 0.37
14,TAATATAGTATAGTATGTACATATAATTAGAATATT [XGTACX_site4053],11.3 ± 0.77
15,TATTTTATATAAAGGTGTACTTATACAAAAATATAT [XGTACX_site7435],11.5 ± 0.88
16,TTATAATATATATGTAGTACTGTTTTTTTCTATTTT [XGTACX_site7749],11 ± 0.63
17,ATGACATATAAATATACACACATACGTAAGTATATT [CACACA_site5058],9.96 ± 0.11
18,TATAAAATTATGTGTACACAAATATAACTTTTCTTT [CACACA_site5554],11.7 ± 0.95
19,TAAAATAATAAACAGAAGAAATCATTCATATAAAAA [XGTACX_negctrl_site502],9.635 ± 0.035
20,TTTTTTTTTCCCGTAAATATTGAGACAACCATAATG [CACACA_negctrl_site41],10.6 ± 0.54
21,TTTTTTTTTTTTTTTACACACATTTGAATAACTTTA [CACACA_site6810],9.75 ± 0.34
22,ATATATATATATATTTGTACGTATTATGTATTTTTT [XGTACX_site3530],11.5 ± 0.98

row,Sequence,gcPBM binding intensity (ln)
1,ATAAGAAAAAGACACACACACAAAAAAAAAAAAAAA [CACACA_site2828],9.95 ± 0.49
2,ACATAATAAAAATAAATTCATAAGTAAATAAATAAA [TGCATGCA_negctrl_site186],9.88 ± 0.24
3,TATTATAATTTTATATGTACACATATATAAATATAT [XGTACX_site4054],11.4 ± 1.1
4,AAATAGTTAAAAAGGCGTACACATAAATAAATAAAT [XGTACX_site2096],11.7 ± 0.81
5,ATTATGATTTTATAGAACTGAACATTTACATTAAAT [GTGCAC_negctrl_site192],9.855 ± 0.064
6,CAAATAAAAATAAGGAGTACAATTAAAAAAGGAAGG [XGTACX_site4366],11.6 ± 0.91
7,ATATATGACAAATGTAGTACAAATTATTGTATCATA [XGTACX_site3675],11.4 ± 0.76
8,ATATGTATATATGTATGTACGTACAAATTGTTGTAA [XGTACX_site8832],11.7 ± 0.8
9,ACATTAAAAAAAAAATGTACATAAATATTTTTCCTT [XGTACX_site4361],11.1 ± 0.59
10,TTGTAGATATTTATATGTACGAATTTATAAATATAG [XGTACX_site3611],11.1 ± 0.76
11,CATTATTCATTTTGGATGCACTGACAGAAAAATGGT,10.4 ± 0.18
12,TACTGAAATAATTATTTAAACGTTTTTATATGTATT [CACACA_negctrl_site487],9.83 ± 0.042
13,TATGATTTTAATGAAACACACAATTTTATGTTAATA [CACACA_site311],9.82 ± 0.11
14,GATACACCAAATAACTGTACGCACGTGTAATATTAA [XGTACX_site3441],11.6 ± 0.83
15,TTTTATTATTTGTCTTGTACTCATTGTAAGAGTATG [XGTACX_site1538],11.4 ± 0.91
16,ACAAAAATGAGATGGTGTACGCACAAATAAATAATA [XGTACX_site5221],11.7 ± 0.79
17,ACAAAAAAAAAAAAAATACACACACATAAAAAAAAA [TGCATGCA_negctrl_site333],10.1 ± 0.13
18,CTTTGGTTATAACACACATGCACACGTAAATAAATA [TGCATGCA_site976],10.5 ± 0.25
19,AAAACAAATGAGTACACACACATAAAAATTGAAAAT [CACACA_site199],11.5 ± 0.9
20,TATATTACTTTGTGTTGTACGGAAATATATATATAT [XGTACX_site4309],11.3 ± 0.94
21,TATAAATATAAATACTGTACATTATATTATATAATA [XGTACX_site2480],11 ± 0.71
22,AAAATAATATATGTATGTACACAATTATTTATAAGT [XGTACX_site7267],11.5 ± 0.89

row,Sequence,gcPBM binding intensity (ln)
1,GTTAAAATAATATGGTGTACAAATATATAAGTTCAT [XGTACX_site3262],11.4 ± 0.79
2,AATAATTTAATACATACACACGTATATCTTTTTTTT [CACACA_site8632],9.955 ± 0.078
3,ATATGCCTAATAAAATGTACGTTTGTTTTATTTATT [XGTACX_site3833],11 ± 0.49
4,AATATATATTCATGTGTACACACAAAAAAAAATAAA [CACACA_site8690],11.6 ± 0.84
5,TATATTTATAAGTGTACACATTATATAAATCCCTAT [CACACA_site6122],11.7 ± 1.1
6,AAAGATAAAATATTATGTACATATATATATATATAT [XGTACX_site5079],11.1 ± 0.56
7,AAATGTATAATTTTTTAATACACTTATTTAAAATAA [CACACA_negctrl_site797],10.1 ± 0.2
8,ATTTTTGTACACTTCTTTTTTTTTTTTCTTTTATGT [CACACA_negctrl_site1323],11.4 ± 0.68
9,AACAATTAGAACTTTGCACACTTCTATATATTTTGT [CACACA_site674],9.91 ± 0.2
10,ACATAAATAATAAAAACACACATATGTACATATATA [CACACA_site1913],11.3 ± 0.79
11,ATTAAAATAATACGTACACACATGTATAATACATAT [CACACA_site1005],11.5 ± 0.91
12,TAGAAGCATTGACACACACACATACATACACATACA [CACACA_site6802],10.2 ± 0.26
13,TATATATATATTATATGTACACATTTGTGAATTATT [XGTACX_site5848],11.5 ± 0.85
14,TTTTTAATTTTTTTTAAACACACACCGTACATTCAA [CACACA_site7925],10.8 ± 0.61
15,AATTTTGAGATGTGGTGTACACAAAATTAGTTAGAC [XGTACX_site7033],11.7 ± 0.98
16,AAAAATAAAATAAAATAAAATAAAAATAAAGAAAAA [CACACA_negctrl_site808],9.39 ± 0.16
17,ATAAATAAAGGACACACACACACACTAGAAAAAAAA [CACACA_site5450],11.2 ± 0.92
18,ATACGCACACATATATGTACATATTGTATATATATA [XGTACX_site3962],11.2 ± 0.71
19,CATATATATTTTATTTGTACGTATAAAAAAACAAAA [XGTACX_site4253],11.5 ± 1.1
20,GTATATTTTTAAAGGTGTACTTTTTTTTTTTTTTTT [XGTACX_site721],11.8 ± 1.1
21,AGGTCATACATAAAATGTACATATATATAAATATAT [XGTACX_site7147],10.9 ± 0.54
22,AAAATTCATCCAACAAGTACATAAATATAATATTAT [XGTACX_site4596],11.3 ± 0.79

row,Sequence,gcPBM binding intensity (ln)
1,TATGGAATAATACGCGTACACACATATATATATTAA [CACACA_site132],11.6 ± 0.93
2,ATTTTTTTTTTTTTTTTTTATATGCTCTCCATGAGA [CACACA_negctrl_site1225],9.7 ± 0.2
3,TAAACAGATATATTTTGTACATATTGTATATTTTGT [XGTACX_site713],10.6 ± 0.28
4,TATTTTTCCATTGGGGGTACATGTGTTATATTTATT [XGTACX_site5914],11.7 ± 0.88
5,AATAAAAAAAATAGCATACACACATATATACATATA [CACACA_site659],9.75 ± 0.028
6,CAAAGATAAAATGATGCACACAAAAGGGTGTAATAT [CACACA_site8499],10.25 ± 0.014
7,TAGAATAATCTATAAACACACAAACACAACAAAAGA [CACACA_site7861],10.3 ± 0.32
8,TATATTTTAAAATTATGTACATATATAGATAAATGT [XGTACX_site1349],11.3 ± 0.52
9,TTTTTTTTTTTTGGTAGTACATAAATATTTTATGGA [XGTACX_site6851],12 ± 1.7
10,ATAAATATAACATATTGTACCCTTAAAAAGGAACAA [XGTACX_site352],11.7 ± 0.96
11,ATGTATATATATATATGTACATATTTTTTATATGTA [XGTACX_site441],11.2 ± 0.81
12,TAAAAAAAAAAATGAACATGCAACAATTGTGATGAA [TGCATGCA_site332],9.74 ± 0.32
13,TATATATATATATATGCATGTACATATATTTGTTAT [TGCATGCA_site379],11.1 ± 0.42
14,TGTATGATTATGTTGTGTACGTAAAATATGAAAAAT [XGTACX_site1720],11.5 ± 0.89
15,ATTTAAGGGGTGTATGCACACGACTATTCCGTATGA [CACACA_site4738],10.23 ± 0.092
16,TAAAAATATAAATTTTGTACGTAAAAAATGGTTCTT [XGTACX_site1506],11.5 ± 0.93
17,GGTATATAAAAATATTGTACTTAAAAAAATATGTAT [XGTACX_site6253],11.4 ± 0.99
18,CTTTTAATTATAAAATGTACTTAAAAATAATAATAC [XGTACX_site635],11.1 ± 0.88
19,CATACATACATACATACATGCATACATACATACATA [TGCATGCA_site218],10.5 ± 0.47
20,TGAAAAATAAATAAATGTACATATATATATATATAC [XGTACX_site7310],10.9 ± 0.49
21,AAAGTAAAAACACATACATGCATATACACATATAAC [TGCATGCA_site341],9.9 ± 0.12
22,GATAATAATAAGTGTACACATATATTTAGAAGAGTA [CACACA_site4245],11.5 ± 0.85
